According to the supplement of paper PMC11732987, “Enantioselective OTUD7B fragment discovery through chemoproteomics screening and high-throughput optimisation” (Communications Chemistry, 2025):

Assays:
Test in all cases: log2 ratio of Biotin-Ahx-Ub-VS probe labelling (fragment/DMSO); higher = less target engagement (more negative = stronger competition), active = hit call of the paper (q ≤ 0.05, log2 ratio ≤ -1)
Settings in all cases: compound concentration: 200 uM; treatment time: 3 h
[1] = molecular target: T1, USP19 (UniProt O94966)
T1 sequence (whole entry): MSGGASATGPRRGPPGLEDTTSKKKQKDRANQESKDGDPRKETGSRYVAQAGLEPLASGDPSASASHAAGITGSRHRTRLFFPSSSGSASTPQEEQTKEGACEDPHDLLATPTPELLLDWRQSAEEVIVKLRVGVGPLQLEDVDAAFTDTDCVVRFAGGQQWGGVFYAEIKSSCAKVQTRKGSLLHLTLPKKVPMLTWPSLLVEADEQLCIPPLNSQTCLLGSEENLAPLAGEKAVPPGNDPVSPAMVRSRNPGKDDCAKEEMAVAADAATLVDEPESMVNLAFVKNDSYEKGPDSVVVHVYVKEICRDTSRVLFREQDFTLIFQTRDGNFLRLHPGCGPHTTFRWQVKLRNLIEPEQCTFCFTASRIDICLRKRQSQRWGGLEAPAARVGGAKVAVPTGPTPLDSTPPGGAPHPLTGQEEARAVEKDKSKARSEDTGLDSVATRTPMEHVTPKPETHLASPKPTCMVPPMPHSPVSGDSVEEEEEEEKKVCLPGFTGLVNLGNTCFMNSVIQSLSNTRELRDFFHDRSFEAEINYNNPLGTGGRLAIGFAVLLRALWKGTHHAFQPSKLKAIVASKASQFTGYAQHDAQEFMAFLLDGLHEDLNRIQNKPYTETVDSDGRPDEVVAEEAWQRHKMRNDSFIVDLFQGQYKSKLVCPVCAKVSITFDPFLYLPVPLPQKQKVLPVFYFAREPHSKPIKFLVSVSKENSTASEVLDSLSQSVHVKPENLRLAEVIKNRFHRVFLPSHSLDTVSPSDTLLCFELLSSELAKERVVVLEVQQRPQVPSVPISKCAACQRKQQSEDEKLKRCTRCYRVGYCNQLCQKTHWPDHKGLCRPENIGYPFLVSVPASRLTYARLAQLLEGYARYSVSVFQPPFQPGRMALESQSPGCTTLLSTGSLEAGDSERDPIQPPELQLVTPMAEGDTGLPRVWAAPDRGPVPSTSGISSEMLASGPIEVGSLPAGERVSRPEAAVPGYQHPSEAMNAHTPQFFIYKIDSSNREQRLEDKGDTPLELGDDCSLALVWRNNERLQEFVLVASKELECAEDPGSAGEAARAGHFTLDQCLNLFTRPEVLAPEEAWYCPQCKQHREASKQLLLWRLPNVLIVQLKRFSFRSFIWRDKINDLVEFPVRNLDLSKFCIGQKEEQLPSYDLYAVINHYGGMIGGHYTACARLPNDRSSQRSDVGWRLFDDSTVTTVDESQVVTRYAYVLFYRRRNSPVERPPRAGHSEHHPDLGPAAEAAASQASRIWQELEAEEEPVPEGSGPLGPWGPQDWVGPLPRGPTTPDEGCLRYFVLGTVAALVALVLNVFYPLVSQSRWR
How it was run: (§1)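 Each value is an average log2 ratio of fragment to vehicle, tested by unpaired t-test. The underlying Spectronaut label-free quantities were global-median-normalised, and only proteins with ≥2 unique peptides were included. Triplicate HEK293T lysate samples (495 µg) were exposed to fragment at 200 µM or vehicle for 3 h, then to Biotin-Ahx-Ub-VS at 0.5 µM final for 1 h, before NeutrAvidin enrichment of labelled DUBs, LysC and trypsin digestion, and diaPASEF LC-MS/MS.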

[2] = molecular target: T2, USP22 (UniProt Q9UPT9)
T2 sequence (whole entry): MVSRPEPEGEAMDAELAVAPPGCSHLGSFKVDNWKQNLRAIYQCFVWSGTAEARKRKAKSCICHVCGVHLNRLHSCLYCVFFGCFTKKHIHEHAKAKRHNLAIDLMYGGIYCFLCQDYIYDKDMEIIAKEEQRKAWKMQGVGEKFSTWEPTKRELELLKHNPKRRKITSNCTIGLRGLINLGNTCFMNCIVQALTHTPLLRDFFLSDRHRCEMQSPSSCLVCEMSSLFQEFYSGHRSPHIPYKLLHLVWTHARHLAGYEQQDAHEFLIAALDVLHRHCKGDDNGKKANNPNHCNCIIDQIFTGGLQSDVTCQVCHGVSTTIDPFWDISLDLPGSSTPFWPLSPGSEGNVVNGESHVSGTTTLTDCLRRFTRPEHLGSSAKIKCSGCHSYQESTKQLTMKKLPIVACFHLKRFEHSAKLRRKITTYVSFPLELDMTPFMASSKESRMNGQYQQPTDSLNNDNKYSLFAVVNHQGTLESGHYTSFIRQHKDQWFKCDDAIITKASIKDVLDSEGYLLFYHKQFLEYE
How it was run: as §1

[3] = molecular target: USP24 (UniProt Q9UPU5)
Sequence of USP24 (Q9UPU5 whole entry): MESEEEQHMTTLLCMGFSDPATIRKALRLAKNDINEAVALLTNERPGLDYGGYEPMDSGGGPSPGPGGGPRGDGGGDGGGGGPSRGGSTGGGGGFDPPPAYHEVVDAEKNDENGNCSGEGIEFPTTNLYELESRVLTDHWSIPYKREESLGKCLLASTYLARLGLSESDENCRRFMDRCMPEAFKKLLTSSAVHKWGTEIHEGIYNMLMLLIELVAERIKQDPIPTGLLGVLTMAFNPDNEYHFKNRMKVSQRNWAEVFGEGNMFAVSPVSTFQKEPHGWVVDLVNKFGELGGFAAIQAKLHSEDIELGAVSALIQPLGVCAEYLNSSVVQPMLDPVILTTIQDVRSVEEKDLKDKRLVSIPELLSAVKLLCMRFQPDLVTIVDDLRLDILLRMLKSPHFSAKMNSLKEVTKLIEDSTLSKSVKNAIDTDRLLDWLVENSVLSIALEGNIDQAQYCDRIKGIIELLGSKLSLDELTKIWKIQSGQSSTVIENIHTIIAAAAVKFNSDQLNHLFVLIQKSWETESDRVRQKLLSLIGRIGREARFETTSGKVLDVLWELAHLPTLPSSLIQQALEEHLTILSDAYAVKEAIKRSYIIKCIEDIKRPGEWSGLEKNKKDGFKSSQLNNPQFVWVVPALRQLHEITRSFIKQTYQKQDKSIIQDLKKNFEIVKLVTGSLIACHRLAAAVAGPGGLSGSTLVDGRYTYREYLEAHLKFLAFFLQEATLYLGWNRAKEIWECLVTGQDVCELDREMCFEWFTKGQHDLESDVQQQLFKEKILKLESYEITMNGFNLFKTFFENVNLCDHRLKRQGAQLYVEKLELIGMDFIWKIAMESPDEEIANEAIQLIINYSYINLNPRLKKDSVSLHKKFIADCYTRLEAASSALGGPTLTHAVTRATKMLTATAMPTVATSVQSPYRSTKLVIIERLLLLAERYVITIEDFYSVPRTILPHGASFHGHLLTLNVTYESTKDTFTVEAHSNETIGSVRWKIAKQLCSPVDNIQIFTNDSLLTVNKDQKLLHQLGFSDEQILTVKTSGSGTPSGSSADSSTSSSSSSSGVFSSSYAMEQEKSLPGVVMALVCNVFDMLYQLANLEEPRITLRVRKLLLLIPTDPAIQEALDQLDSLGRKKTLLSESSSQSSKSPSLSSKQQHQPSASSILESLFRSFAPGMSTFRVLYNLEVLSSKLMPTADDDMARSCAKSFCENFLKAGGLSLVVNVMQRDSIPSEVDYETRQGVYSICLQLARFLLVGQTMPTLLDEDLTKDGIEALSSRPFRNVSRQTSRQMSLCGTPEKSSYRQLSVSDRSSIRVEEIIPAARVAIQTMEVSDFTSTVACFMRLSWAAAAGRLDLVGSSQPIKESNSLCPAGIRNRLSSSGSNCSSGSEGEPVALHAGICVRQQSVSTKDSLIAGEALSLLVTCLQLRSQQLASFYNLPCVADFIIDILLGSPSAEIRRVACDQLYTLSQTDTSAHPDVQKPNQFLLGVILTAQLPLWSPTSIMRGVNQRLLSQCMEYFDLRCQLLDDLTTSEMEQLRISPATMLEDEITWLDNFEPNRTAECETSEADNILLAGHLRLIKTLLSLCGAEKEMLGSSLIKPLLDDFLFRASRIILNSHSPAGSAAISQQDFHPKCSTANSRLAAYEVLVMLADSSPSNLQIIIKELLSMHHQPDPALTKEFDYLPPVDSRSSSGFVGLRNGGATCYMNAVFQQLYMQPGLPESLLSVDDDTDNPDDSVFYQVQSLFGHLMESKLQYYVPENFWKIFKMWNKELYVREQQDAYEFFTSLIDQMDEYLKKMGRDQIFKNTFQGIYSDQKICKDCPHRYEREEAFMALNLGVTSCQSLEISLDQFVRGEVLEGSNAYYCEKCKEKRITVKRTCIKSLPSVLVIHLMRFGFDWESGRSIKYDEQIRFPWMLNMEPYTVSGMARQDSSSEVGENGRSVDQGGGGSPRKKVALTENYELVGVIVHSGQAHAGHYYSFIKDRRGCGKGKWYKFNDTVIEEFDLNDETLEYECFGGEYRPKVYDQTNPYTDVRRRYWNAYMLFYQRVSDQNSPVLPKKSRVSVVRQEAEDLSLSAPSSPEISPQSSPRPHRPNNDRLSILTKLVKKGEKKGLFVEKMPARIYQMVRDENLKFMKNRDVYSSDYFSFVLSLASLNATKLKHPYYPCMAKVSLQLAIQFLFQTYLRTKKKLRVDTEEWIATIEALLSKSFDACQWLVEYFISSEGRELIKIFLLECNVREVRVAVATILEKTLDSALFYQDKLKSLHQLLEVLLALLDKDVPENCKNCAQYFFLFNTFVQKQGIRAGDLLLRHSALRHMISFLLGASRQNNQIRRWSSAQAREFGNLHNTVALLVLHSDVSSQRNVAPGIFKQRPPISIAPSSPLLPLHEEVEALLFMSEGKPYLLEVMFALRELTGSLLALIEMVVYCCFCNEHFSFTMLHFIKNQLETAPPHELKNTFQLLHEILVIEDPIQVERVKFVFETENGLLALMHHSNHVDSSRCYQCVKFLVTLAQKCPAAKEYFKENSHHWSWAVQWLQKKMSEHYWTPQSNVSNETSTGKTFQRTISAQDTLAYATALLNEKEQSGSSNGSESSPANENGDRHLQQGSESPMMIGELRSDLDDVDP
How it was run: as §1

[4] = molecular target: T3, USP25 (UniProt Q9UHP3)
T3 sequence (whole entry): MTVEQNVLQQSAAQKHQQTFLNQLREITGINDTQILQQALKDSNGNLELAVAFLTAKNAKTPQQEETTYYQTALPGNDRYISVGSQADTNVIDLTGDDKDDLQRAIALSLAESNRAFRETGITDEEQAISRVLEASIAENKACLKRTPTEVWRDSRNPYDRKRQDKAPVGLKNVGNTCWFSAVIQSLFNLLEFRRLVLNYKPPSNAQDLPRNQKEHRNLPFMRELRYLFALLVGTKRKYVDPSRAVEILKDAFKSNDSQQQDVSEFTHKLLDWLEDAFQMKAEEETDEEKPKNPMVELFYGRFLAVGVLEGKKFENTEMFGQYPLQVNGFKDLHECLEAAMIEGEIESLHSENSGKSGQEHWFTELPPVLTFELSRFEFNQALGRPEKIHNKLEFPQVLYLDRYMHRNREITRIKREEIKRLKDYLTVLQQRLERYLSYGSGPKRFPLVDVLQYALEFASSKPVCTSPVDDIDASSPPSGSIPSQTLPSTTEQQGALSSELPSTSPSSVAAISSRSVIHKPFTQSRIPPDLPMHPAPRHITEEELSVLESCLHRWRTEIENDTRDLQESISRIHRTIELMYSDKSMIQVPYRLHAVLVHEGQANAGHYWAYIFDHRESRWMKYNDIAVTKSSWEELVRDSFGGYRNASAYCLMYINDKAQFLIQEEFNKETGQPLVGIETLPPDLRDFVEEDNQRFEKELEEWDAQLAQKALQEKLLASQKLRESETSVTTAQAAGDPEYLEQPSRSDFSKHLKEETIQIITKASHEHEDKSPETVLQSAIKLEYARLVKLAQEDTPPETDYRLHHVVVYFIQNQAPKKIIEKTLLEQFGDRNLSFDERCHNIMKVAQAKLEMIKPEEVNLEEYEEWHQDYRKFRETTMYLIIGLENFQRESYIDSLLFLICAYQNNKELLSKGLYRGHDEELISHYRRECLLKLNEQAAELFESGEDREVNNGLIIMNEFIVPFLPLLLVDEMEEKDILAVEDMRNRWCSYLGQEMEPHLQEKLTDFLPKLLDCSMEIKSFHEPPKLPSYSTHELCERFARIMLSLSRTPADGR
How it was run: as §1

[5] = molecular target: T4, USP28 (UniProt Q96RU2)
T4 sequence (whole entry): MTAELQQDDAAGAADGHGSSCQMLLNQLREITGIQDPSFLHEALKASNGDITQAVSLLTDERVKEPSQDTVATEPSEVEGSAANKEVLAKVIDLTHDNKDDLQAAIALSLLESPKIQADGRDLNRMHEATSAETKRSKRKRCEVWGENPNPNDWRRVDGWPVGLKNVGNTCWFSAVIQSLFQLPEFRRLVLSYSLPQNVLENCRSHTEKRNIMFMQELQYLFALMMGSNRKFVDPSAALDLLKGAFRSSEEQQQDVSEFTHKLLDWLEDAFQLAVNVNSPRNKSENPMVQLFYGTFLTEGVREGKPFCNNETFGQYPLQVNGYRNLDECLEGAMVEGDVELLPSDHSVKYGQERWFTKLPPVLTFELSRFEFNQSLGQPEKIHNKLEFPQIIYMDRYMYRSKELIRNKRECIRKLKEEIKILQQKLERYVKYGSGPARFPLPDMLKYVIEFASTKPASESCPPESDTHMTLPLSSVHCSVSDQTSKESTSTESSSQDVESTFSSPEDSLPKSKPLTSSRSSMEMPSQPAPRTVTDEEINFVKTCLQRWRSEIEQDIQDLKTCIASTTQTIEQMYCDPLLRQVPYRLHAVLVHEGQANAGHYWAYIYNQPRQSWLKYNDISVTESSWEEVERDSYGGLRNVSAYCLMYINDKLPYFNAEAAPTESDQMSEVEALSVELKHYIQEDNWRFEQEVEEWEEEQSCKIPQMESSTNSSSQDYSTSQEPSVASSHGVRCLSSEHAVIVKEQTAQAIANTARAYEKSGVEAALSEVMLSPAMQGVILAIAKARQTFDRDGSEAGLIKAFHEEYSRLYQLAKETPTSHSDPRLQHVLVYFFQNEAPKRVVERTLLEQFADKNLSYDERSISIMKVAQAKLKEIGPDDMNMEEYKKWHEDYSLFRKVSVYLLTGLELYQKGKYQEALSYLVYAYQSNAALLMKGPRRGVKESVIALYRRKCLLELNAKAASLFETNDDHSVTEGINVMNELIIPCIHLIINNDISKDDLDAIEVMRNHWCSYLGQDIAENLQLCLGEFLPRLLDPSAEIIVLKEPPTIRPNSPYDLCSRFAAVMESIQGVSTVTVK
How it was run: as §1

Measured: log2 ratio of Biotin-Ahx-Ub-VS probe labelling

O=C(CCl)Nc1cccc2ncccc12
inactive: [1] -0.114 | [2] 0.19 | [3] -0.136 | [4] -0.527 | [5] -0.917
